The nature of this experiment: miR-122 quantity in Huh7 after inhibitor exposure – cell-based, RT-qPCR, dry powder, orthogonal assay for miR-122 inhibitor project, dose response (AID 687041).

Measured potencies and affinities stand elsewhere. The source made the active and inactive calls.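 How the source made its calls: active means compounds lowering miR-122 whose fitted half-maximal concentration is at most twice the top tested dose; inconclusive means flat fit with moderate reduction, or poor fit quality; inactive means the rest.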

`O=C(CN1CCOCC1)Nc1ccc(Br)cc1C(=O)c1ccccc1`: the result was inactive.

Source of the values: PubChem BioAssay AID687041 (Broad Institute, 2013).
